Results filed as inconclusive are left out. Where a call stands in place of a potency, no number is given. Calls of active or inactive are those of the source. The call rests on the fitted dose curve; in most records, active means well fitted inhibition curve with a large enough effect; inconclusive means small, poorly fitted or top-dose-only effect; inactive means flat fitted curve, though single readings scatter.
Potency means the concentration at half of the fitted maximal effect.

This experiment deals with MCC-26. Briefly: qHTS assay to identify novel small-molecules to repurpose for Merkel cell carcinoma treatment (AID 1296009). Further: nearly all actives have a fitted effect of over 60% in size. The note with it: MCC and control cell lines, CellTiter-Glo viability, 72 h; series mostly up to 46 µM. A digest of the protocol: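 Luminescence from CellTiter-Glo, read 10 min after addition at room temperature, reported viability following a 72 hr, 37 degree celsius treatment with NPC or MIPE compounds in titration; values normalized to plate controls.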
On the technique in general: Quantitative high-throughput screening tests each substance at several concentrations.
`C[n+]1c2cc(N)ccc2cc2ccc(N)cc21` (tested in a mixture with another compound): the Potency is 15 µM (active).
The value for `CC(=O)c1ccc2c(c1)N(CCCN1CCC(CCO)CC1)c1ccccc1S2` was “inactive”; that for `COc1cc2c(cc1OC)C(C(C(=O)N(CCc1ccc(OC)c(OC)c1OC)CCc1ccc(OC)c(OC)c1OC)c1ccccc1)=NCC2` (centres undefined) was “inactive”; that for `C[C@H]1C[C@H]2[C@@H]3CCC4=CC(=O)C=C[C@]4(C)[C@@]3(Cl)[C@@H](O)C[C@]2(C)[C@@]1(O)C(=O)CO` was “inactive”.
`CCCCOc1ccc(OCCCN2CCOCC2)cc1`: the Potency entry was “inactive”.
Consider `CC(=O)[C@H]1CC[C@H]2[C@@H]3C[C@H](C)C4=CC(=O)CC[C@]4(C)[C@H]3[C@@H](O)C[C@]12C`, for which the Potency result was “inactive”.
For the compound `O=C(OCC(O)CO)c1ccccc1Nc1ccnc2cc(Cl)ccc12` (centres undefined), the Potency entry was “inactive”.
For the compound `CC(=O)N/N=C/c1ccc([N+](=O)[O-])o1`, the Potency entry was “inactive”.
Regarding `COc1cc2c(cc1OC)[C@@H]1CC(=O)[C@@H](CC(C)C)CN1CC2`, the Potency result was “inactive”.
Take `C=C1C[C@H]2[C@@H]3C=C(C)C4=CC(=O)CC[C@]4(C)[C@H]3CC[C@]2(C)[C@@]1(OC(C)=O)C(C)=O`: the Potency result was “inactive”.
For `CN(C)CCCOc1nn(Cc2ccccc2)c2ccccc12`, the Potency result was “inactive”.
Regarding `CC(=O)Oc1ccc(C(c2ccc(OC(C)=O)cc2)c2ccccn2)cc1`, the Potency result is “inactive”.
To `C=C1C(=C/C=C2\CCC[C@]3(C)[C@@H]([C@H](C)/C=C/[C@@H](O)C4CC4)CC[C@@H]23)C[C@@H](O)C[C@@H]1O` belongs “inactive”; to `CN(C/C=C/c1ccccc1)Cc1cccc2ccccc12`, “inactive”.

These data come from PubChem BioAssay (NCATS).
